Assays:
[1] = target: T1, Aspartate--tRNA(Asp/Asn) ligase (Mycobacterium tuberculosis (strain ATCC 25618 / H37Rv)) (UniProt P9WFW3); assay: Assay for Asp RNA synthetase-1 from Mycobacterium tuberculosis; type: functional; set-up: scale not given: direction of the effect not stated beside the values; settings: 30 µM; note: in the data most compounds retested in dose-response had high values
T1 sequence (whole entry): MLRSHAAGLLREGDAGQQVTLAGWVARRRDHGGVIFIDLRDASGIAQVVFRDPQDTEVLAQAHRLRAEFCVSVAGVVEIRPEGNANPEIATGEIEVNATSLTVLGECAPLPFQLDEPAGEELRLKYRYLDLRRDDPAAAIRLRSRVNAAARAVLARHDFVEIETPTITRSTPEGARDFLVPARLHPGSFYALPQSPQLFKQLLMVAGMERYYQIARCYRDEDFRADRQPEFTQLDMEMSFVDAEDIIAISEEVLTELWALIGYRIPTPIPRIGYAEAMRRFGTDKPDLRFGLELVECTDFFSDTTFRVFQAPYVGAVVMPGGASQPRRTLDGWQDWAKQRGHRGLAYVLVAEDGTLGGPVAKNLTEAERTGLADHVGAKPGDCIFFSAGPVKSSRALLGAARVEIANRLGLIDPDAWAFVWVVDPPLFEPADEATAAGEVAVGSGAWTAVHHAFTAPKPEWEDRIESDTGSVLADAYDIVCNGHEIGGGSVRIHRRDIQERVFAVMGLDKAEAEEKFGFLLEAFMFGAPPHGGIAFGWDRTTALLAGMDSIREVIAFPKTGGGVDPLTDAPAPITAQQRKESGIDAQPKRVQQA

[2] = target: Shiga toxin 2 (Escherichia coli O157:H7) (UniProt P09385+P09386); assay: E. coli 0.157:H7 Shiga Toxin SOP - stx2 screening assay; type: functional; set-up: scale not given: direction of the effect not stated beside the values; settings: 30 µM

Structure (SMILES)	Percent Effect [1]	Percent Effect [2]
COc1ccc(C2C3=C(COC3=O)Nc3[nH]nc(C)c32)cc1OC (configuration not stated)	-2.61%	-21.4%
CN1CCN(C[C@@H]2OC[C@H]3CN(Cc4cccc(F)c4)CC[C@H]32)CC1	-1.14%	11.3%
Cn1cc(-c2csc(CN3CCOCC3)n2)cn1	-7.74%	2.01%
COc1ccc(-c2cnc(CN3CCn4c(C)nnc4C3)o2)cc1	0.144%	-27.2%
Cc1ccc(C(CNCC2CC2)N2CCOCC2)s1 (configuration not stated)	3.84%	-22.1%
Cc1ccc(-c2cc(CNC(=O)N3CCC(CO)CC3)on2)cc1	3.99%	16.1%
CCS(=O)(=O)CCN1CCCC1c1noc(C2CC2)n1 (configuration not stated)	-2.94%	-0.711%
NS(=O)(=O)CCNC(=O)C1(c2ccc(Br)cc2)CC1	1.66%	-28.2%
COc1cc2cc(C(=O)O)n(C)c2cc1OC	-0.697%	-0.0542%
O=C(NCCN1CCNCC1)c1nc2ccccc2c(=O)[nH]1	2.9%	-55.8%
CCCS(=O)(=O)NC(C)C(=O)NCc1ccc(N2CCCC2)nc1 (configuration not stated)	2.42%	7.72%
COc1ccc(CN2CCCC2Cn2nc(C)nc2C)cc1F (configuration not stated)	-1.56%	-0.778%
CC(C)c1noc(C(C)N2CCN(Cc3ccccc3C#N)CC2)n1 (configuration not stated)	-1.01%	12.5%
CCN1CCC(NC(=O)CN2CCCCC2Cn2cc(C)cn2)CC1 (configuration not stated)	-0.102%	-21.7%
CC(NC(=O)NCc1cccc(N2CCCC2=O)c1)c1ccccc1 (configuration not stated)	-1.99%	21.2%
CN1CCN(c2nc(O)c3c(-c4ccccn4)ccnc3n2)CC1	-3.26%	7.03%
COc1ccc(C(=O)N(C)Cc2cccc(C#N)c2)c(OC)c1OC	-1.51%	30.3%
CCc1ccccc1-n1cc(O)c(C(=O)N2CCCCC2)n1	1.02%	31%
CN1N=C(C(=O)Nc2cc(F)ccc2OCC2CCCO2)CCC1=O (configuration not stated)	-1.12%	5.1%
CN(C)C(=O)[C@@H]1CCO[C@@H]2CCN(Cc3ccc4c(c3)OCO4)C[C@@H]21	-0.534%	-27.6%
CCOCC1CN(C(=O)c2cccn2C)Cc2cnn(CC3CC3)c21 (configuration not stated)	5.55%	-5.56%
Cn1cc(CN2CCn3cc(CNC(=O)c4cccn4C)nc3C2)cn1	2.49%	-19.5%
CCc1nc(C2CCCN2C(=O)c2ccoc2C)no1 (configuration not stated)	1.77%	-24%

Structure (SMILES)	Percent Effect [1]	Percent Effect [2]
CC(C)Oc1cccc(C(=O)C2CCCN(C(=O)c3ncn[nH]3)C2)c1 (configuration not stated)	0.948%	-0.343%
Cc1nnc2n1CCN(C(=O)c1cc(Cl)c[nH]1)C2	-0.345%	2.46%
O=C(c1ccco1)N1C[C@H]2CCCN(Cc3cccs3)[C@H]2C1	6.24%	-1.93%
Fc1cccc(-c2nc(CN3CCCCC3Cn3cncn3)co2)c1 (configuration not stated)	0.0286%	14.4%
CN(c1ccc(F)c(F)c1)S(=O)(=O)c1cc(C(=O)O)cs1	1.3%	20.8%
Cc1n[nH]c(C)c1NC(=O)CN1CCCC(CNC(=O)C(C)(C)C)C1 (configuration not stated)	-4.35%	19.6%
CC(NC(=O)c1cc(Br)c2c(c1)OCCO2)C(N)=O (configuration not stated)	-2.13%	-4.92%
CN(C)c1cc(C(=O)NCCc2n[nH]c(=O)[nH]2)ccn1	0.719%	-0.859%
Cc1nn(C)c(C)c1C1CCCN1Cc1cccc(C(N)=O)c1 (configuration not stated)	-1.14%	-1.22%
O=C(O)c1nnn(-c2ccc(OC(F)(F)F)cc2)c1-c1ccncc1	4.91%	-8.85%
O=C(NCc1cc[nH]n1)N1CCN(c2ccccc2Cl)CC1	0.562%	11.5%
CSCCCN1CC[C@@H](NC(=O)c2cnccn2)[C@H](O)C1	-0.39%	2.82%
CN(C)C(=O)N1CCN(Cc2cnn(C)c2)CC2(CNC(=O)C2)C1 (configuration not stated)	2.15%	-5.82%
Cc1ccc2oc(CNC(C)c3nnc4n3CCCC4)cc2c1 (configuration not stated)	-1.73%	-34.3%
c1ccc(-c2ncc(CNC3CCc4ncnn4C3)cn2)cc1 (configuration not stated)	-0.626%	13.4%
CCCNC(=O)c1ccc2c(c1)C(=O)N(CC(C)C)C2=O	1.59%	3.24%
CCCNCc1cn(C)nc1-c1cccnc1	-0.663%	-14.7%
Cc1noc2nc(C3CCN(Cc4ccncc4)CC3)cc(C(F)F)c12	5.43%	-67.8%
O=C1CC2(CCN(S(=O)(=O)c3cccs3)C2)CN1c1ccccc1 (configuration not stated)	3.64%	7.29%
COCc1nc(C(=O)N2CCCC2c2c(C)nn(C)c2C)cs1 (configuration not stated)	-5.87%	-13.6%
Cc1ncsc1C(=O)NC1CCN(CC(=O)NCc2ccccc2)CC1	1.54%	34.9%
Cc1ccc(CN(Cc2ccccn2)C2CC(C)(C)NC(C)(C)C2)s1	-5.4%	15.6%
Cn1cccc1C(=O)N1CCC2(CC1)CN(c1ccccn1)CCO2	7.46%	-7.72%

Source: ChEMBL document CHEMBL3988442, “University of Dundee, Small-Polar-MMV Screening Library” (2021)
